Measurements as given in PubChem BioAssay AID1942 (Johns Hopkins Ion Channel Center, 2009).
Out of some 2,400 compounds screened, about 580 (24%) were called active. These entries were drawn from the full list. A number with no mark means an inactive call.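 Rule for the calls: active = activity change at or above the mean plus 3 SD of buffer wells without dofetilide, per plate; inactive = the rest.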

Target: Potassium voltage-gated channel subfamily KQT member 2 (Rattus norvegicus) (UniProt O88943)
Test: rat KCNQ2 channel activation by compounds alone, confirmation, counter-screen for hERG block protector project, cell-based, CHO, FluxOR thallium flux (AID 1942);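 note: normalized value minus buffer-control mean plus three SD of buffer wells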
Details: CHO-KCNQ2 cells, FluxOR thallium flux fluorescence; at 10 µM; hits give high values

Sequence of Potassium voltage-gated channel subfamily KQT member 2 (Rattus norvegicus) (O88943 whole entry, looked up): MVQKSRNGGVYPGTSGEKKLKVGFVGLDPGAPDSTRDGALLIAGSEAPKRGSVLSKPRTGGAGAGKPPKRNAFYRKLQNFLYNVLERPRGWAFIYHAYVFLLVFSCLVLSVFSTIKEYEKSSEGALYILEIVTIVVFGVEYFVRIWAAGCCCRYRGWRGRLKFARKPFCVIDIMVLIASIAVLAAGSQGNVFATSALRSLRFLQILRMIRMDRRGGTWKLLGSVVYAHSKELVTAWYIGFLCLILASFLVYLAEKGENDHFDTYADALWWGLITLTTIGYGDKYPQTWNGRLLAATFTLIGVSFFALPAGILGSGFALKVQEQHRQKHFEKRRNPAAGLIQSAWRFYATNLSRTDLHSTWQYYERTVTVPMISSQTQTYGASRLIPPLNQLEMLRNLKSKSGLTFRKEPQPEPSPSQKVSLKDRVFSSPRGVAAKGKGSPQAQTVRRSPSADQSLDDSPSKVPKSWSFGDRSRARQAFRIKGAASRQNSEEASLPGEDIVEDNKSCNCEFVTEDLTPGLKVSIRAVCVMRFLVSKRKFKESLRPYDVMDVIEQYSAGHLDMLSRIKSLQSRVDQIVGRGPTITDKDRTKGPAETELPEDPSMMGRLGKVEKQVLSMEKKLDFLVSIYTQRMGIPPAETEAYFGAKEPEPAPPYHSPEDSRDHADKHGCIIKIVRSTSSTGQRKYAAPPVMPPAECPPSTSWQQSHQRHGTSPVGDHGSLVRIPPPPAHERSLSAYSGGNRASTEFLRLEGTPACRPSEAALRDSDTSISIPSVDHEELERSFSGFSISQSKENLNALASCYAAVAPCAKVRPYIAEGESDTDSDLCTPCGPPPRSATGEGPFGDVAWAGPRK

Row | Compound | activity change, less the hit threshold
1 | S=c1[nH]c(-c2ccccc2)cn1/N=C/c1cccc2ccccc12 | -7.9%
2 | CC(C)NC(=O)Nc1n[nH]c(Nc2ccc(Cl)cc2)n1 | 13.2% (active)
3 | Cc1ccc(NC(=O)c2noc3c2CCC3)cc1C | -19.4%
4 | O=C(COc1ccc([N+](=O)[O-])cc1)Nc1cccnc1 | -27.2%
5 | CCOc1ccc(S(=O)(=O)Nc2nc3ccccc3nc2-n2ccc(=NC(=O)c3cccs3)cc2)cc1 | -21.1%
6 | O=C(c1ccc(C(F)(F)F)cc1)C1CCCN(C(=O)CCc2ccncc2)C1 (configuration not stated) | -24.8%
7 | CC(=O)N1C(=O)/C(=C2\SC(=S)N(NC(=O)c3ccc(O)cc3)C2=O)c2ccccc21 | -12.5%
8 | CC(C)CN(C(=O)COC(=O)CNC(=O)c1ccccc1F)c1c(N)n(Cc2ccccc2)c(=O)[nH]c1=O | -7.7%
9 | O=C(NC(=S)N1CCN(Cc2ccc3c(c2)OCO3)CC1)c1ccc(Cl)cc1 | 36.3% (active)
10 | O=c1[nH]c2ccc(S(=O)(=O)NCc3ccccc3)cc2[nH]1 | -14%
11 | O=C(COc1ccc(C(=O)c2ccccc2)cc1)Nc1cccnc1 | -35%
12 | O=C1CN(S(=O)(=O)c2ccccc2)CC(=O)N1CCc1ccccc1 | -18.7%
13 | Clc1cccc(OCCCN2CCCC2)c1Cl | -9.5%
14 | O=C(CN1C(=O)S/C(=C\c2cccs2)C1=O)Nc1ccc(O)c(C(=O)O)c1 | -14%
15 | CCCc1nc(SCC(=O)Nc2cc(C)on2)c2ccccc2n1 | -19.7%
16 | CC(C)C(=O)N(c1ccc(F)cc1)C1C=CS(=O)(=O)C1 (configuration not stated) | -12.6%
17 | O=C(CSCc1cnn(-c2ccccc2)c1-n1cccc1)NCc1cccnc1 | -9%
18 | CN(C)/C(=N\S(=O)(=O)c1ccccc1)c1ccc(F)cc1 | -9.6%
19 | CNC(=O)COC(=O)c1cccc(S(=O)(=O)N2CCN(c3ccc(F)cc3)CC2)c1 | -11.1%
20 | c1ccc(Cn2ncc3c(N4CCN(C(c5ccccc5)c5ccccc5)CC4)ncnc32)cc1 | -29.3%
21 | CN1CCN(C(=S)NC(=O)c2ccc(C(C)(C)C)cc2)CC1 | -16.2%

Row | Compound | activity change, less the hit threshold
22 | CCn1c(O)c(N=NC2=NC(=O)CS2)c2cc(C)ccc21 | -10.5%
23 | COc1cc(OC)cc(C(=O)NNC(=O)C(=O)Nc2cc(OC)c(Cl)cc2OC)c1 | 49.6% (active)
24 | O=C(N/N=C/c1ccc2cccc(OCc3ccccc3)c2n1)c1ccc(Br)cc1 | -9.5%
25 | CC(C)(C)NC(=O)C(=O)NNC(=O)c1cccc(Br)c1 | 16.4% (active)
26 | Cc1ccc(N2CCN(C(=O)N3CCCC3)CC2)cc1C | 3.3% (active)
27 | CCOC(=O)c1n[nH]n2c1nc(=S)c1ccccc12 | 49.6% (active)
28 | CCOC(=O)c1cnn(-c2nc(SC)nc3sc4c(c23)CCCC4)c1N | -23.6%
29 | Cc1cc(SC#N)cc(C)c1NC(=O)CCl | 19.1% (active)
30 | O=C(/C=C/c1ccccc1)Nc1ccc(S(=O)(=O)N2CCOCC2)cc1 | -12.6%
31 | CC1CCN(C(=S)NC(=O)c2cccc([N+](=O)[O-])c2)CC1 | 5.8% (active)
32 | Oc1oc(-c2cccc3ccccc23)nc1/C=N/c1nccs1 | 13.4% (active)
33 | Cc1[nH]cnc1CSCCN | -10.5%
34 | Cc1ccc(-n2nc3ccc(N)cc3n2)c(C)c1 | -29.1%
35 | CCOc1ccc(-c2cccc(NC(=O)c3ccc(Br)o3)c2)nn1 | -30.4%
36 | CCC(c1nnc(SCC(=O)NCCc2ccc(Cl)cc2Cl)o1)N(C)C (configuration not stated) | -31.5%
37 | CCOc1ccccc1NC(=S)NC(=O)c1ccco1 | -5.9%
38 | O=C(/C=C/c1ccccc1Cl)c1ccccc(=O)c1O | 30.9% (active)
39 | CN(c1cccc(NS(=O)(=O)c2cccc([N+](=O)[O-])c2)c1)S(C)(=O)=O | -9.2%
40 | COc1cc(C2c3c(n[nH]c3C)C(=O)N2c2ccc(C)cc2)ccc1O (configuration not stated) | -19.5%
41 | Cc1cc(NC(=O)Cn2c(=O)n(Cc3ccccc3)c(=O)c3ccccc32)no1 | -19.9%
42 | Cc1cc(S(=O)(=O)NCC(C)C)ccc1OCC(=O)NCc1ccccn1 | -21.1%

Row | Compound | activity change, less the hit threshold
43 | O=C(NC(=S)NCCC1=CCCCC1)c1ccco1 | 42.7% (active)
44 | Cc1cc(NC(=O)CSc2nc(C3CC3)nc3sc(C)c(C)c23)no1 | 19.9% (active)
45 | CCCCCOCC1CC(C/C(C)=N/Nc2nc(-c3ccccc3)cs2)C(=O)O1 (configuration not stated) | -18.7%
46 | COc1cc(C(=O)NCc2ccc(-c3nc4ccccc4o3)cc2)cc(OC)c1OC | -13.9%
47 | CC(=O)N1CCCc2cc(S(=O)(=O)NCc3ccc(C)cc3)ccc21 | -9.9%
48 | COc1ccc(-n2c(SCc3ccccn3)nc3c(c2=O)SCC3)cc1OC | -2.7%
49 | CCC(C)c1ccccc1NC(=O)c1[nH]c(C)c(C(C)=O)c1C (configuration not stated) | -22.3%
50 | CCCNC(=O)N1CCN(S(=O)(=O)c2ccc(C)cc2)CC1 | -17.2%
51 | O=C(CS(=O)(=O)Cc1ccccc1)Nc1ccc(Cl)cn1 | -21.6%
52 | CCCCCC(=O)NNC(=S)NC(=O)c1ccc([N+](=O)[O-])cc1 | -31.9%
53 | Cc1nn(-c2ccccc2)c(Cl)c1/C=C1\SC(=S)NC1=O | 60.1% (active)
54 | CCOC(=O)C1CCCN(C(=S)NC(=O)/C=C/c2ccc(F)cc2)C1 (configuration not stated) | -20.7%
55 | CN1C(=O)/C(=N\OC(=O)c2cccc3ccccc23)c2ccccc21 | -9.4%
56 | NC(=O)[C@@H]1CCCN1Cc1nc(Cc2ccccc2Cl)no1 | -17.5%
57 | Cc1nn(-c2ccc(Cl)cc2)c2sc(C(=O)c3c(N)n(C)c(=O)n(C)c3=O)cc12 | -14.1%
58 | O=C(c1ccccc1)N1CCc2ccccc21 | -14.8%
59 | COc1ccc(-n2c(SCC#N)nnc2-c2cccnc2)cc1 | -24.2%
60 | C=CCN(CC=C)C(=S)NC(=O)c1ccc(OC)c(Br)c1 | 46% (active)
61 | Cc1csc(NC(=O)c2cn3ccccc3n2)n1 | -15.1%
62 | CCCCn1c(-c2csc(C(C)C)c2)n[nH]c1=S | 6.8% (active)
